Records with an inconclusive call do not appear. Active and inactive are the calls of the source. Unless noted, the call rests on the fitted dose curve; in most records, active means well fitted curve in the direction sought with a large enough effect in the repeat runs; inconclusive means weak or mixed curves; inactive means no such curve, though single readings can be large; an effect the other way counts as inactive or inconclusive.
How the values were obtained:
[1] = qHTS assay for small molecule agonists of the p53 signaling pathway (AID 651631; calls by dose curve; further: nearly all actives have a fitted effect of over 15% in size)
Procedure, shortened: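 Beta-lactamase reporter activity under p53 response elements was quantified in HCT-116 cells by FRET fluorescence, following 16 h incubation with test compounds at 37 °C and 2 h substrate development at room temperature.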

[2] = qHTS assay for small molecules that induce genotoxicity in human embryonic kidney cells expressing luciferase-tagged ATAD5 (AID 651632); further: nearly all actives have a fitted effect of over 15% in size
Procedure, shortened: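 HEK293T cells carrying luciferase-tagged ATAD5 were given compound or DMSO vehicle and incubated 16 hr at 37C, 5% CO2. Luciferase activity was read after 30 min at room temperature with Amplite; a rise signals genotoxic stress.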

[3] = qHTS assay for small molecules that induce genotoxicity in human embryonic kidney cells expressing luciferase-tagged ATAD5 - cell viability (AID 651634; calls by dose curve; further: nearly all actives have a fitted effect of over 25% in size)
Procedure, shortened: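 HEK293T cells carrying luciferase-tagged ATAD5, 2,000 cells/well, exposed to compound for 15.5 hr at 37C. Viability read as live-cell protease activity by CellTiter-Fluor fluorescence after 30 min at 37C.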

[4] = qHTS assay for small molecule disruptors of the mitochondrial membrane potential - cell viability (AID 720634; calls by dose curve;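 further: human HepG2 liver cancer cells; series mostly up to about 83 µM; nearly all actives have a fitted effect of over 20% in size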)
Procedure, shortened: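 HepG2 cells, 2,000 per well, attached overnight, then treated 1 hr at 37 C, 5% CO2. Viability read as ATP by CellTiter-Glo luminescence after 30 min at room temperature. Read in the same wells as the m-MPI membrane-potential dye assay.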

[5] = qHTS assay to test for compound auto fluorescence at 590 nm (red) in HepG2 cells (AID 720674)
Procedure, shortened: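 Compound auto-fluorescence is scored relative to Rose Bengal sodium, measured at 540/590 nm in live HepG2 cultures after 1 hr compound contact (37 C, 5% CO2).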

[6] = qHTS assay to test for compound auto fluorescence at 535 nm (green) in HepG2 cells (AID 720675)
[7] = qHTS assay to test for compound auto fluorescence at 460 nm (blue) in HEK293 cells (AID 720678)
Procedure, shortened: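 Intrinsic compound fluorescence is recorded in live HEK293 cultures after overnight incubation at 37C, 5% CO2, using excitation 405 nm and emission 460 nm. Values are referenced to triamterene.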

[8] = qHTS assay to test for compound auto fluorescence at 590 nm (red) in HEK293 cells (AID 720679)
Procedure, shortened: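 Red autofluorescence, HEK293 cells: 2,000 cells/well; attach 4-5 hr 37C; add 23 nL cpd or DMSO; incubate o/n 37C 5% CO2; read Ex540/Em590; Rose Bengal sodium reference.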

[9] = qHTS assay to test for compound auto fluorescence at 535 nm (green) in HEK293 cells (AID 720680)
[10] = qHTS assay to test for compound auto fluorescence at 460 nm (blue) in HEK293 cell free culture (AID 720681)
Procedure, shortened: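 Test compounds were pinned into cell-free culture medium (DMEM with 10% FBS) and fluorescence was read directly at Ex/Em 405/460 nm. Signals were expressed as fluorescence equivalents of triamterene, with DMSO vehicle as control.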

[11] = qHTS assay to test for compound auto fluorescence at 535 nm (green) in HEK293 cell free culture (AID 720682)
Procedure, shortened: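 Each library compound, or DMSO control, is added by pintool to medium alone, comprising DMEM and 10% FBS. Emission at 535 nm following 485 nm excitation is quantified against fluorescein.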

[12] = qHTS assay to test for compound auto fluorescence at 590 nm (red) in HEK293 cell free culture (AID 720683)
Procedure, shortened: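 Tox21 10K library compounds were pinned into cell-free DMEM with 10% FBS and fluorescence was read at excitation 540 nm. Activity is expressed as Rose Bengal sodium equivalency.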

[13] = qHTS assay to test for compound auto fluorescence at 590 nm (red) in HepG2 cell free culture (AID 720684)
Procedure, shortened: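 Red fluorescence (540 nm excitation, 590 nm emission) was measured after compound transfer into cell-free MEM supplemented with 10% FBS. Values are equivalencies against Rose Bengal sodium.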

[14] = qHTS assay to test for compound auto fluorescence at 460 nm (blue) in HepG2 cell free culture (AID 720685)
Procedure, shortened: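 Compound (23 nL) or DMSO pinned into cell-free MEM with 10% FBS; blue fluorescence read at 405/460 nm excitation/emission, expressed as auto-fluorescence equivalency to triamterene.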

[15] = qHTS assay to test for compound auto fluorescence at 535 nm (green) in HepG2 cell free culture (AID 720686)
[16] = qHTS assay to test for compound auto fluorescence at 460 nm (blue) in HepG2 cells (AID 720687)
Procedure, shortened: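 Cells (2,000/well in MEM with 10% FBS) attached overnight at 37 C, then were exposed to compound or DMSO for 1 hr at 37 C, 5% CO2. Fluorescence read at Ex/Em 405/460 nm, expressed as triamterene-equivalent signal.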

[17] = biological target: Glucocorticoid receptor (Homo sapiens) (UniProt P04150); experiment: qHTS assay to identify small molecule agonists of the glucocorticoid receptor (GR) signaling pathway (AID 720691; active means well fitted activation curve with a large enough effect in the signal ratio in the repeat runs, not every such curve was filed as active; the % refers to the signal ratio)
Chain of Glucocorticoid receptor (Homo sapiens) (P04150 whole entry, looked up): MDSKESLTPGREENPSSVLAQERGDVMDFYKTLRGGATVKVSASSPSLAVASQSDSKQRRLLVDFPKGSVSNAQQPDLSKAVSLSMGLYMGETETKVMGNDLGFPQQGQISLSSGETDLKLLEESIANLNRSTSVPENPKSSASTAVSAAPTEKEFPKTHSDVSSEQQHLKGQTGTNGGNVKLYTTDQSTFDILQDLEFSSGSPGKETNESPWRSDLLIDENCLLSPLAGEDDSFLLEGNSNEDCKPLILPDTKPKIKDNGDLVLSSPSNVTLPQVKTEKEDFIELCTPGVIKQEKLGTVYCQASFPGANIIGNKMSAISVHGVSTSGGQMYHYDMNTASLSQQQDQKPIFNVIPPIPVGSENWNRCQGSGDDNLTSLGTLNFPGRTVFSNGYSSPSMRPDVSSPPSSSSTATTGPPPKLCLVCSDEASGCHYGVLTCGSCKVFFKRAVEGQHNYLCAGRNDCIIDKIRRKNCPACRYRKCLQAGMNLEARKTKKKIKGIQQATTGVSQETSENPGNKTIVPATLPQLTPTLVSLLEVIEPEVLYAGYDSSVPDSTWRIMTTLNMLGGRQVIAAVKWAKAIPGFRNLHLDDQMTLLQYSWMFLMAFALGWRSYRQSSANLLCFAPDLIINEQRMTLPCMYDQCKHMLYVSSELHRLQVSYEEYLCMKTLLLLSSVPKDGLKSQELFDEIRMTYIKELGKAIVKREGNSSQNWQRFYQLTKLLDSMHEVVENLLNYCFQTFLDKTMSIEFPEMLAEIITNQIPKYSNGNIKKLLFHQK
Procedure, shortened: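 GR-bla HeLa cells carrying a GRE-driven beta-lactamase reporter, exposed to compounds for 18 h at 37 C. Reporter activation read as fluorescence after 2 h with LiveBLAzer B/G FRET substrate at room temperature.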

[18] = biological target: Glucocorticoid receptor (Homo sapiens) (UniProt P04150); experiment: qHTS assay to identify small molecule antagonists of the glucocorticoid receptor (GR) signaling pathway (AID 720692; active means well fitted inhibition curve with a large enough effect in the signal ratio in the repeat runs, not every such curve was filed as active; the % refers to the signal ratio)
Procedure, shortened: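 GR-bla HeLa cells carrying a GRE-driven beta-lactamase reporter received compound after 4 h plating, then dexamethasone (5 nM final). After 18 h at 37C, the FRET substrate was loaded for 2 h at room temperature and fluorescence read.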

[19] = qHTS assay for identifying genotoxic compounds that show differential cytotoxicity against isogenic chicken DT40 cell lines with known DNA damage response pathways - wild type cell line (AID 743012); further: potency means the concentration at half of the fitted maximal effect; nearly all actives have a fitted effect of over 60% in size
Procedure, shortened: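 Wild-type DT40 cells (300/well) exposed to compounds for 40 hours at 37 C/5% CO2. Viability read by CellTiter-Glo luminescence after 30 min at room temperature.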

[20] = qHTS assay for identifying genotoxic compounds that show differential cytotoxicity against isogenic chicken DT40 cell lines with known DNA damage response pathways - Rev3 mutant cell line (AID 743014); further: potency means the concentration at half of the fitted maximal effect; nearly all actives have a fitted effect of over 55% in size
[21] = qHTS assay for identifying genotoxic compounds that show differential cytotoxicity against isogenic chicken DT40 cell lines with known DNA damage response pathways - Rad54/Ku70 mutant cell line (AID 743015); further: potency means the concentration at half of the fitted maximal effect; nearly all actives have a fitted effect of over 60% in size
[22] = qHTS assay to identify small molecule antagonists of the androgen receptor (AR) signaling pathway - cell viability counter screen (AID 743033; further: nearly all actives have a fitted effect of over 45% in size)
[23] = qHTS assay to identify small molecule antagonists of the androgen receptor (AR) signaling pathway using the MDA cell line - cell viability counter screen (AID 743041; further: nearly all actives have a fitted effect of over 45% in size)
Procedure, shortened: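 MDA-kb2 AR-luc human breast carcinoma cells (MMTV-luciferase, AR/GR responsive) were treated with compounds plus R1881 agonist for 16 h at 37 °C. Viability was read as CellTiter-Fluor fluorescence in the same wells as the reporter assay.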

[24] = system: thyroid hormone receptor (rat, GH3 cells); experiment: qHTS assay to identify small molecule agonists of the thyroid receptor (TR) signaling pathway (AID 743066; calls by dose curve)
[25] = biological target: Estrogen receptor (Homo sapiens) (UniProt P03372); experiment: qHTS assay to identify small molecule antagonists of the estrogen receptor alpha (ER-alpha) signaling pathway (AID 743069; active means well fitted curve in the direction sought with a large enough effect in the signal ratio in the repeat runs, not every such curve was filed as active; the % refers to the signal ratio)
Chain of Estrogen receptor (Homo sapiens) (P03372 whole entry, looked up): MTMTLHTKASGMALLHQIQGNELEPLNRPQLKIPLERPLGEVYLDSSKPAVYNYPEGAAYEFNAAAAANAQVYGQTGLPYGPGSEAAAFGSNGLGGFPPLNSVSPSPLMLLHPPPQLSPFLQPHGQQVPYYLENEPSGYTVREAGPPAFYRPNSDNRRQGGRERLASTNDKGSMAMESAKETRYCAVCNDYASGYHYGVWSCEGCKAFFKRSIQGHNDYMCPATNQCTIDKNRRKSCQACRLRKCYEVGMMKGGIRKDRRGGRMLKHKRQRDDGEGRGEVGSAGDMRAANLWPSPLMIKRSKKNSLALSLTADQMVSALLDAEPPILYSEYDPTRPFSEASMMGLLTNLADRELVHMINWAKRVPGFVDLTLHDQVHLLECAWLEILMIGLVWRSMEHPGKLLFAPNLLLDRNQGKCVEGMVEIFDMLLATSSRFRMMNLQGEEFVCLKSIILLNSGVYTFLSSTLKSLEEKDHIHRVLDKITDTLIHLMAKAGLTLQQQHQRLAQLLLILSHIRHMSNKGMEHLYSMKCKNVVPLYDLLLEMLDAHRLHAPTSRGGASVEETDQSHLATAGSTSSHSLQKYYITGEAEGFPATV
Procedure, shortened: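 HEK293 cells stably carrying an ER-alpha-UAS-bla beta-lactamase reporter were pre-cultured overnight in 2% charcoal-stripped FBS medium. Test compounds in DMSO were added together with 17beta-estradiol for 18 hr at 37C. Read-out was fluorescence after 2 hr with LiveBLAzer B/G FRET substrate at room temperature.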

[26] = qHTS assay to identify small molecule antagonists of the estrogen receptor alpha (ER-alpha) signaling pathway - cell viability counter screen (AID 743074; calls by dose curve; further: nearly all actives have a fitted effect of over 45% in size)
[27] = biological target: Estrogen receptor (Homo sapiens) (UniProt P03372); experiment: qHTS assay to identify small molecule agonists of the estrogen receptor alpha (ER-alpha) signaling pathway (AID 743075; calls by dose curve)
[28] = biological target: Estrogen receptor (Homo sapiens) (UniProt P03372); experiment: qHTS assay to identify small molecule agonists of the estrogen receptor alpha (ER-alpha) signaling pathway using the BG1 cell line (AID 743079); further: potency means the concentration at half of the fitted maximal effect; nearly all actives have a fitted effect of over 20% in size
[29] = qHTS assay to identify small molecule antagonists of the estrogen receptor alpha (ER-alpha) signaling pathway using the BG1 cell line - cell viability counter screen (AID 743081);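 further: compound given together with 17beta-estradiol as the ER stimulus; series mostly up to about 70 µM; nearly all actives have a fitted effect of over 45% in size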
Aromatase (Homo sapiens) = Aromatase (Homo sapiens) (UniProt P11511); experiment: qHTS assay to identify aromatase inhibitors (AID 743083); further: series mostly up to about 70 µM; nearly all actives have a fitted effect of over 55% in size
Chain of Aromatase (Homo sapiens) (P11511 whole entry, looked up): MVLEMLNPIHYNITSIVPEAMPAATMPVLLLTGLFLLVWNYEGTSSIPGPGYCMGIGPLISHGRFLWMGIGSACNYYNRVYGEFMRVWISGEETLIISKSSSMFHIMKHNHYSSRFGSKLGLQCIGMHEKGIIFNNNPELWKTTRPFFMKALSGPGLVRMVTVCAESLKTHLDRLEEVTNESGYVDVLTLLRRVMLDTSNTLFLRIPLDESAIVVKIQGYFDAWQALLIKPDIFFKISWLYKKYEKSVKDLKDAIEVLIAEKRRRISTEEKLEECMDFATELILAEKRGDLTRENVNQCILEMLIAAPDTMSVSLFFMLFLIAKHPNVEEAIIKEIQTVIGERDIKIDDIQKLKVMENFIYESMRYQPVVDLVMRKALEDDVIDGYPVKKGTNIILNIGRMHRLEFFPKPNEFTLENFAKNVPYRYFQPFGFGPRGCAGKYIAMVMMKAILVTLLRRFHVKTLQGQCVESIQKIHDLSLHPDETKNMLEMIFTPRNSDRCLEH

[30] = qHTS assay to identify aromatase inhibitors - cell viability counter screen (AID 743084);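 further: cells stimulated with testosterone during compound exposure; nearly all actives have a fitted effect of over 55% in size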
[31] = biological target: Aryl hydrocarbon receptor (Homo sapiens) (UniProt P35869); experiment: qHTS assay to identify small molecule that activate the aryl hydrocarbon receptor (AhR) signaling pathway (AID 743085);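 further: HG2L7.5c1 human HepG2 liver cells with stably integrated DRE-driven firefly reporter; series mostly up to about 70 µM; nearly all actives have a fitted effect of over 15% in size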
Chain of Aryl hydrocarbon receptor (Homo sapiens) (P35869 whole entry, looked up): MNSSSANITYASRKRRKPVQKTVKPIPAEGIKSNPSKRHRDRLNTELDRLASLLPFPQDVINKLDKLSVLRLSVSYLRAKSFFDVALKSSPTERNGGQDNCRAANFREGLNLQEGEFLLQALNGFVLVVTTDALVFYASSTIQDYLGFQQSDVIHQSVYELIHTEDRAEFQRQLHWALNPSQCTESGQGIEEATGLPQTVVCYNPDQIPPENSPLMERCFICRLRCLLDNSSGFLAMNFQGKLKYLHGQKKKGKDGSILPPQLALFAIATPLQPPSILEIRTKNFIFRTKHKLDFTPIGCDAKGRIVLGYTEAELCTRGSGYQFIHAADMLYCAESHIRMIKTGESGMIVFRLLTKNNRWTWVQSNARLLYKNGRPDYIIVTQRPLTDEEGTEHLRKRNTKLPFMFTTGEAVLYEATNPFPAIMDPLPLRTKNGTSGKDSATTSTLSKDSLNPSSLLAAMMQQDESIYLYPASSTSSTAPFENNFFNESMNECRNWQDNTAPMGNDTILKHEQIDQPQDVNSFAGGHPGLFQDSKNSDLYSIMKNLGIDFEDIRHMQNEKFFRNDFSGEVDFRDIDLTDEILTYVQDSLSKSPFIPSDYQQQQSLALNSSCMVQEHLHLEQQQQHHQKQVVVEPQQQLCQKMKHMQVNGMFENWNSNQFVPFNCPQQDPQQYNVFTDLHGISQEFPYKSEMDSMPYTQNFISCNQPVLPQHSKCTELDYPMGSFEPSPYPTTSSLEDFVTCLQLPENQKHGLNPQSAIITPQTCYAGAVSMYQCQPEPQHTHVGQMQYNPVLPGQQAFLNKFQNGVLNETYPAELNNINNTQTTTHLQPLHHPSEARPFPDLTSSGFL
Procedure, shortened: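 Stably transfected human liver carcinoma cells (HG2L7.5c1; 20 DRE-firefly luciferase) were incubated 5 h, dosed, and kept 24 h at 37C. Agonism was scored from increased luciferase luminescence.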

[32] = qHTS assay to identify small molecule that activate the aryl hydrocarbon receptor (AhR) signaling pathway - cell viability counter screen (AID 743086)
Procedure, shortened: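 HepG2-AhR-luc (HG2L7.5c1) cells, 4000/well, were preincubated 5 h at 37C, exposed to compound in qHTS format for 24 hr at 37C, then given CellTiter-Fluor for 30 min; viability was read as fluorescence in the reporter wells.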

[33] = biological target: Peroxisome proliferator-activated receptor gamma (Homo sapiens) (UniProt P37231); experiment: qHTS assay to identify small molecule agonists of the peroxisome proliferator-activated receptor gamma (PPARg) signaling pathway (AID 743094; active means well fitted activation curve with a large enough effect in the signal ratio in the repeat runs, not every such curve was filed as active; the % refers to the signal ratio)
Chain of Peroxisome proliferator-activated receptor gamma (Homo sapiens) (P37231 whole entry, looked up): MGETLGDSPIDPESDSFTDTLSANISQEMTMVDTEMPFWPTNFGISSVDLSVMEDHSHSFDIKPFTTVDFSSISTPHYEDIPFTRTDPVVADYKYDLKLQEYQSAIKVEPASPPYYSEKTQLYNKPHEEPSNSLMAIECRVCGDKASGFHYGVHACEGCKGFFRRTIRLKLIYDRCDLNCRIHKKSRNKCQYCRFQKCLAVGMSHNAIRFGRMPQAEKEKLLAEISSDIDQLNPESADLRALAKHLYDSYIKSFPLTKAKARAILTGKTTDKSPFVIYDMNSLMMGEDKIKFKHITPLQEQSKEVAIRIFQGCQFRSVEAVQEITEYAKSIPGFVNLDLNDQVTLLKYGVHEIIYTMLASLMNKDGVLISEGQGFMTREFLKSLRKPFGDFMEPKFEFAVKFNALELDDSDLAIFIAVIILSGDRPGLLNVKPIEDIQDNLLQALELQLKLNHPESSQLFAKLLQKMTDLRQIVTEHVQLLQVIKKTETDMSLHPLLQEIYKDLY
Procedure, shortened: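 GeneBLAzer PPARg UAS-bla HEK293H cells were plated, rested 5 h, then exposed to compounds for 17 h at 37C. Beta-lactamase activity was read by LiveBLAzer B/G FRET substrate fluorescence after 1 h at room temperature.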

[34] = qHTS assay to identify small molecule antagonists of the estrogen related receptor (ERR) signaling pathway - cell viability counter screen (AID 1224818); further: series mostly up to about 46 µM
Procedure, shortened: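 ERR cells, 2,000 per well, compound added after 6 h and incubated 17.5 h at 37 C. Viability read by CellTiter-Fluor fluorescence after a further 30 min at 37 C.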

[35] = qHTS assay to identify small molecule antagonists of the estrogen related receptor (ERR) signaling pathway (AID 1224819;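 further: luminescence from an ERR-driven luciferase reporter measured with One-Glo reagent; series mostly up to about 46 µM; nearly all actives have a fitted effect of over 50% in size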)
Procedure, shortened: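 ERR reporter cell line (NTP) plated at 2,000 cells/well, settled 6 h at 37C/5% CO2, then exposed to LOPAC compounds for 18 h at 37C. One-Glo luciferase luminescence read after 30 min at room temperature.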

[36] = system: estrogen-related receptor alpha (ERRalpha) with PGC-1alpha coactivator, human; experiment: qHTS assay to identify small molecule antagonists of the estrogen related receptor signaling pathway with the pleiotropic PPARgamma coactivator (PGC) (AID 1224821; calls by dose curve;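 further: series mostly up to about 46 µM; lower luminescence signal means antagonism of PGC/ERR signalling; nearly all actives have a fitted effect of over 50% in size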)
Procedure, shortened: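 Quantitative HTS for antagonism: PGC/ERR cells received compounds after 6 h attachment and were incubated 18 h at 37 C, with luminescence (One-Glo) as the endpoint.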

[37] = qHTS assay to identify small molecule antagonists of the estrogen related receptor signaling pathway with the pleiotropic PPARgamma coactivator (PGC) cell viability counter screen (AID 1224822; further: series mostly up to about 46 µM)
Procedure, shortened: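 PGC/ERR cells rested 6 h, then compound-treated 17.5 h at 37 C. CellTiter-Fluor added for 30 min at 37 C, viability measured by fluorescence intensity.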

[38] = qHTS assay to identify small molecule agonists of the estrogen related receptor signaling pathway with the pleiotropic PPARgamma coactivator (PGC) (AID 1224823)
Procedure, shortened: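 Cell-based luciferase assay in the NTP-supplied PGC/ERR line, 2,000 cells/well; 18 h compound exposure at 37 C, luminescence after One-Glo.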

[39] = qHTS assay to identify small molecule phospholipidosis (PLD) inducers (AID 1259344; active means well fitted curve in the direction sought with a large enough effect; an effect the other way counts as inactive or inconclusive)
Procedure, shortened: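 HepG2 cells on collagen I, attached 4 h at 37 C, were co-treated with compound and LipidTOX Red dye for 24 h at 37 C, then fixed with paraformaldehyde plus Hoechst 33342 and imaged by high-content microscopy for phospholipid accumulation.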

[40] = biological target: Nuclear receptor subfamily 1 group I member 2 (Homo sapiens) (UniProt O75469); experiment: CYP3A4 induction through human pregnane X receptor (PXR) by small molecules, qHTS assay (AID 1346984); further: nearly all actives have a fitted effect of over 40% in size
Procedure, shortened: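 DPX-2 HepG2 cells carrying a PXR response element and CYP3A4-promoter luciferase construct, treated with compounds 24 hr at 37C. Then P450-Glo CYP3A4 Luciferin-IPA substrate (3uM final) for 3 hr at 37C, One-Glo added, luminescence read.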

Measured: Potency

CC(C)NC(C)Cc1ccc(I)cc1 (stereo unspecified)
inactive: [1] | [2] | [3] | [4] | [5] | [6] | [7] | [8] | [9] | [10] | [11] | [12] | [13] | [14] | [15] | [16] | [17] | [18] | [22] | [23] | [24] | [25] | [26] | [27] | [29] | Aromatase (Homo sapiens) | [30] | [31] | [32] | [33] | [34] | [35] | [36] | [37] | [38] | [39] | [40]
active: [19] 26.6 µM | [20] 1.68 µM | [21] 13.3 µM | [28] 21.1 µM

Source: PubChem BioAssay (Tox21)
